# From PubChem BioAssay (EPA / NIEHS)
# Records with an inconclusive call do not appear. Activity calls are given as the source filed them. How the source made its calls: active means hit-call score of the fitted dose curve at least 0.9, where 1 is the maximum; inconclusive means response in the unintended direction; inactive means score below 0.9.
# Experiment: CLD_ACTIN_48hr: CellzDirect (CLD) Gene Expression Assay for Baseline Control (Actin) at 48 hours (AID 2283702)
# Protocol: CLD_48hr is a cell-based, multiplexed-readout assay that uses hepatocyte, a human liver primary cell, with measurements taken at 48 hours after chemical dosing in a 96-well plate.CLD_ACTIN_48hr is one of 16 assay component(s) measured or calculated from the CLD_48hr assay. It is designed to make measurements of mRNA induction, a form of inducible reporter, as detected with chemiluminescence signals by Quantitative Nuclease Protection Assay (qNPA) technology.Data from the assay component CLD_ACTIN_48hr was analyzed at the endpoint, CLD_ACTIN_48hr, in the positive analysis fitting direction relative to DMSO as the negative control and baseline of activity. Using a type of inducible reporter, gain-of-signal activity can be used to understand changes in the reporter gene as they relate to the gene ACTA1. Furthermore, this assay endpoint can be referred to as a secondary readout, because this assay has produced multiple assay endpoints where this one serves a background control function. To generalize the intended target to other relatable targets, this assay endpoint is annotated to the background measurement intended target family, where subfamily is baseline control.
# Human hepatocyte cultures were treated daily for two consecutive days with fresh dosing solutions containing appropriate concentrations of the 320 ToxCast chemicals (chemical identities were blinded to CellzDirect and other ToxCast collaborators), vehicle control (0.2% DMSO), and positive control inducers as summarized in Table 1. Due to the large number of treatment groups and chemicals examined, the ToxCast chemicals were divided into two groups (spanning two independent cultures of hepatocytes from separate donor preparations (Hu778: ToxCast plates 1 and 2; Hu776: ToxCast plates 3 and 4). Each preparation of human hepatocyte cultures was treated with respective vehicle control, medium only control, set of six positive controls/reference chemicals for the five hepatic receptor pathways, and a subset of eight of the ToxCast chemicals (indoxacarb, pyrithiobac-sodium, norflurazon, cyhalofop-butyl, methomyl, thiram, acetochlor, and propiconazole). These replicate data, coupled with internal replicates designed within the blinded ToxCast chemical library, provided additional data to evaluate interindividual differences between hepatocyte preparations and their potential impact on chemical profiles.Cell morphology and integrity were evaluated using phase-contrast microscopy as an indicator of hepatocyte cell health (Tyson & Green, 1987). Cultures for each treatment group (i.e., media, vehicle [0.2% DMSO], positive control inducers [multiple concentrations], and the ToxCast chemicals [multiple concentrations]) were observed and cell morphology was assessed relative to vehicle control cultures at each harvest time point (0, 6, 24, or 48 h). […] Images were evaluated at the conclusion of the study to assess changes in cell integrity and account for the effects of chemical exposure on uncharacteristic changes in concentration-dependent gene expression profiles. The results from these determinations of apparent cytotoxicity were annotated (yes/no) alongside the corresponding qNPA data for reference.At the conclusion of each treatment period, hepatocyte cultures (96-well) were washed with 1 volume of HBSS, lysed by addition of 25 ul ArrayPlate lysis buffer (HTG, Tucson, AZ), and 70 ul/well of Denaturation Oil, denatured by incubation at 95C for 10 min, and frozen at approximately -70C until analysis by nuclease protection assay (qNPA) (Roberts et al., 2007). For qNPA analysis, cell lysates were thawed at 50C for approximately 30 min, qNPA probes were added, and samples were incubated at 95C for 10 min to begin the detection process by denaturing the target RNA, dissociating the duplexes and secondary structure hybridization. At the conclusion of the hybridization period, S1 nuclease reagent was added to each sample to digest all nonprotected nucleotides at 50C for 60-90 min. […]
row,Compound,outcome
1,CNC(=O)ON=C(SC)C(=O)N(C)C,inactive
2,CCc1cccc(CC)c1N(COC)C(=O)CCl,inactive
3,CC[C@H](C)[C@H]1O[C@]2(C=C[C@@H]1C)C[C@@H]1C[C@@H](C/C=C(\C)[C@@H](O[C@H]3C[C@H](OC)[C@@H](O[C@H]4C[C@H](OC)[C@@H](NC)[C@H](C)O4)[C@H](C)O3)[C@@H](C)/C=C/C=C3\CO[C@@H]4[C@H](O)C(C)=C[C@@H](C(=O)O1)[C@]34O)O2,inactive
4,CCC(CC)Nc1c([N+](=O)[O-])cc(C)c(C)c1[N+](=O)[O-],inactive
5,CCCCOC(=O)[C@@H](C)Oc1ccc(Oc2ccc(C#N)cc2F)cc1,inactive
6,COP(=O)(OC)C(O)C(Cl)(Cl)Cl (configuration not stated),inactive
7,CNC(=O)ON=C(C)SC,inactive
8,CCc1cnc(C2=NC(C)(C(C)C)C(=O)N2)c(C(=O)O)c1 (configuration not stated),inactive
9,COP(=O)(OC)SCn1c(=O)oc2cc(Cl)cnc21,inactive
10,C=C(C)[C@H]1Cc2c(ccc3c2O[C@@H]2COc4cc(OC)c(OC)cc4[C@@H]2C3=O)O1,inactive
11,COP(=O)(OC)OC(Br)C(Cl)(Cl)Br (configuration not stated),inactive
12,CON=C(C(=O)OC)c1ccccc1CON=C(C)c1cccc(C(F)(F)F)c1,inactive
13,CC1=NNC(=O)N(/N=C/c2cccnc2)C1,inactive
14,COc1ccc(C(=CC(=O)N2CCOCC2)c2ccc(Cl)cc2)cc1OC,inactive
15,O=c1ccc(=O)[nH][nH]1,inactive
16,CC(C)=CC1C(C(=O)OCN2C(=O)C3=C(CCCC3)C2=O)C1(C)C (configuration not stated),inactive

row,Compound,outcome
1,CNC(=O)Oc1cccc2c1OC(C)(C)O2,inactive
2,CN1COCN(Cc2cnc(Cl)s2)C1=N[N+](=O)[O-],inactive
3,C[Si](Cn1cncn1)(c1ccc(F)cc1)c1ccc(F)cc1,inactive
4,CC1(C(=O)Nc2ccc(O)c(Cl)c2Cl)CCCCC1,inactive
5,CC(C)N(C(=O)SCC(Cl)=C(Cl)Cl)C(C)C,inactive
6,Nc1nc(N)nc(NC2CC2)n1,inactive
7,S=C1NCCN1,inactive
8,N#CSCSC#N,inactive
9,C[N+]1(C)CCCCC1,inactive
10,CC(=NC#N)N(C)Cc1ccc(Cl)nc1,inactive
11,CCCOCC(=Nc1ccc(Cl)cc1C(F)(F)F)n1ccnc1,inactive
12,CSC1=N[C@@](C)(c2ccccc2)C(=O)N1Nc1ccccc1,inactive
13,CC(Oc1cccc(Cl)c1)C(=O)O (configuration not stated),inactive
14,CCCOc1nn(C(=O)NS(=O)(=O)c2ccccc2C(=O)OC)c(=O)n1C,inactive
15,COc1cc(OC)nc(Sc2cccc(Cl)c2C(=O)O)n1,inactive
16,Cc1nn(-c2cc(NS(C)(=O)=O)c(Cl)cc2Cl)c(=O)n1C(F)F,inactive
